In PubChem BioAssay AID1159580 (chemical genetic matrix, 2015):
“And” between values parts separate entries of the source, which are not always exact repeats. Equal values may be shown once. About 2,000 (36%) of roughly 5,500 compounds were called active. About 18% were inconclusive and are not listed. No stated cut-off is given here; in the data, active means normalized growth mostly below about 0.91 (no sharp cut-off); inconclusive means no clear call, values can overlap the other calls; inactive means mostly above about 0.92. The list shows a part of the results.

Assay: chemical genetic growth profiling, strain panel (AID 1159580);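 further: tested at 20 µM; growth read once vehicle control cultures reached saturation at 30 °C; 1 = growth at the plate median or of vehicle wells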
Conditions: S. cerevisiae deletion strains, growth OD

Measured: normalized growth

CC1=C2C(=CO[C@H](C)[C@H]2C)C(=O)C(C(=O)O)=C1O
active: locus YHR079C, strain IRE1, stronger effect = lower value 0.794
inactive: locus YAL021C, strain ccr4, stronger effect = lower value 0.993 | locus YAL026C, strain drs2, stronger effect = lower value 0.982 | locus YAL030W, strain snc1, stronger effect = lower value 0.977 | locus YBL061C, strain skt5, stronger effect = lower value 0.977 | locus YBR009C, strain hhf1, stronger effect = lower value 0.975 | locus YBR021W, strain FUR4, stronger effect = lower value 0.995 | locus YBR023C, strain chs3, stronger effect = lower value 0.97 | locus YBR171W, strain sec66, stronger effect = lower value 0.981 | locus YBR229C, strain ROT2, stronger effect = lower value 0.978 | locus YBR231C, strain swc5, stronger effect = lower value 0.979 | locus YBR279W, strain paf1, stronger effect = lower value 0.989 | locus YCL011C, strain gbp2, stronger effect = lower value 0.975 | locus YCL016C, strain dcc1, stronger effect = lower value 0.967 | locus YCL029C, strain bik1, stronger effect = lower value 0.986 | locus YCL061C, strain MRC1, stronger effect = lower value 0.967 | locus YCL069W, strain vba3, stronger effect = lower value 0.991 | locus YCR088W, strain abp1, stronger effect = lower value 0.973 | locus YDL005C, strain med2, stronger effect = lower value 0.971 | locus YDL035C, strain GPR1, stronger effect = lower value 0.995 | locus YDL040C, strain nat1, stronger effect = lower value 0.98 | locus YDL074C, strain BRE1, stronger effect = lower value 0.996 | locus YDL101C, strain DUN1, stronger effect = lower value 0.989 | locus YDL134C, strain PPH21, stronger effect = lower value 0.996 | locus YDL185W, strain tfp1, stronger effect = lower value 0.991 | locus YDL192W, strain arf1, stronger effect = lower value 0.983 | locus YDR001C, strain nth1, stronger effect = lower value 0.98 | locus YDR069C, strain doa4, stronger effect = lower value 0.976 | locus YDR101C, strain arx1, stronger effect = lower value 0.983 | locus YDR137W, strain rgp1, stronger effect = lower value 0.912 | locus YDR150W, strain NUM1, stronger effect = lower value 0.981 | locus YDR159W, strain sac3, stronger effect = lower value 0.957 | locus YDR162C, strain NBP2, stronger effect = lower value 0.978 | locus YDR195W, strain ref2 0.969 | locus YDR297W, strain sur2, stronger effect = lower value 0.989 | locus YDR318W, strain mcm21, stronger effect = lower value 0.989 | locus YDR334W, strain swr1, stronger effect = lower value 0.991 | locus YDR335W, strain msn5, stronger effect = lower value 0.994 | locus YDR388W, stronger effect = lower value 0.979 | locus YDR392W, strain spt3, stronger effect = lower value 0.821 | locus YDR502C, strain sam2, stronger effect = lower value 0.971 | locus YEL003W, strain gim4, stronger effect = lower value 0.988 | locus YEL037C, strain rad23, stronger effect = lower value 0.997 | locus YEL061C, strain CIN8 (second series), stronger effect = lower value 0.99 | locus YEL061C, strain CIN8, stronger effect = lower value 0.979 | locus YER015W, strain faa2, stronger effect = lower value 0.98 | locus YER016W, strain bim1, stronger effect = lower value 0.976 | locus YER110C, stronger effect = lower value 0.985 | locus YER111C, strain swi4, stronger effect = lower value 0.983 | locus YER155C, strain BEM2 (second series), stronger effect = lower value 0.938 | locus YER155C, strain BEM2, stronger effect = lower value 0.982 | locus YER167W, strain BCK2, stronger effect = lower value 0.969 | locus YFR010W, strain ubp6, stronger effect = lower value 0.991 | locus YGL078C, strain dbp3, stronger effect = lower value 0.987 | locus YGL086W, strain mad1, stronger effect = lower value 0.96 | locus YGL167C, strain pmr1, stronger effect = lower value 0.963 | locus YGL173C, strain kem1, stronger effect = lower value 0.983 | locus YGL227W, strain vid30, stronger effect = lower value 0.989 | locus YGL240W, strain doc1, stronger effect = lower value 0.97 | locus YGL248W, strain PDE1, stronger effect = lower value 0.991 | locus YGL253W, strain hxk2, stronger effect = lower value 1.01 | locus YGR135W, strain pre9, stronger effect = lower value 0.999 | locus YGR229C, strain SMI1, stronger effect = lower value 0.989 | locus YGR252W, strain gcn5, stronger effect = lower value 1.06 | locus YHR013C, strain ard1, stronger effect = lower value 0.94 | locus YHR027C, strain rpn1, stronger effect = lower value 0.977 | locus YHR079C, strain IRE1 (second series), stronger effect = lower value 0.985 | locus YHR094C, strain hxt1, stronger effect = lower value 0.975 | locus YHR129C, strain ARP1, stronger effect = lower value 0.982 | locus YHR142W, strain chs7, stronger effect = lower value 1.01 | locus YHR200W, strain rpn10, stronger effect = lower value 0.989 | locus YIL066C, strain RNR3, stronger effect = lower value 0.995 | locus YIL073C, strain SPO22, stronger effect = lower value 0.993 | locus YIL125W, strain kgd1, stronger effect = lower value 0.965 | locus YIR030C, strain dcg1, stronger effect = lower value 0.976 | locus YJL092W, strain hpr5, stronger effect = lower value 0.989 | locus YJL095W, strain BCK1 (second series), stronger effect = lower value 0.974 | locus YJL115W, strain asf1, stronger effect = lower value 0.987 | locus YJL129C, strain trk1, stronger effect = lower value 0.927 | locus YJL134W, strain LCB3, stronger effect = lower value 0.975 | locus YJL154C, strain vps35, stronger effect = lower value 0.993 | locus YJL164C, strain tpk1, stronger effect = lower value 0.974 | locus YJL166W, strain qcr8, stronger effect = lower value 0.983 | locus YJL168C, strain set2, stronger effect = lower value 0.98 | locus YJL187C, strain SWE1 (second series), stronger effect = lower value 0.995 | locus YJL187C, strain SWE1, stronger effect = lower value 0.979 | locus YJR043C, strain POL32, stronger effect = lower value 1.02
0.977 (inactive) and 0.85 (active): locus YHR030C, strain SLT2, stronger effect = lower value
0.947 (inactive) and 0.851 (active): locus YJL095W, strain BCK1, stronger effect = lower value
